Our source for the growth values is PubChem BioAssay (NCI).

SMILES strings stand for the structures. About 83,000 compounds went through this panel and 20% of them were active in at least one assay; those are over-represented in the sample as a whole.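 Single-dose data. Exposure time 48 hours. Values below 10 considered active.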 Unmarked numbers belong to inactive results. Active and inactive are the calls of the source.

The subject of this assay is HL-60(TB) leukemia. The experiment in a line: NCI-60 one-dose screen, 48 h (100 = growth as untreated, 0 = no growth, -100 = all killed). The settings on record: 10 µM unless noted.
Take `CC1=NOC(=O)/C1=C\c1ccc(O)cc1`: the growth was 105%.

As to `COc1ccc(C2CC(c3ccc4ccccc4c3)=NN2c2nc(O)c(C3=c4cc(Cl)ccc4=NC3=O)s2)cc1` (centres undefined), the growth is -6.68% (active).

In the case of `COc1cc(-c2ccc[nH]2)[nH]c1/C=C1\N=C(C)C(C(=O)NC(C)C)=C1C`, the growth was 26.1%.

Take `O=C([C@@H](COCc1ccccc1)N1C(=O)[C@@H](N2C(=O)OC[C@@H]2c2ccccc2)[C@H]1/C=C/c1ccccc1)N1CCC(CCN2CCCCC2)CC1`: the growth was 64.5%.

Take `CC(=O)c1sc2c(c1OC(=O)c1ccc(Cl)cc1Cl)c(=O)n(-c1ccccc1)c(=S)n2-c1ccccc1`: the growth was -31.9% (active).

For `O=S1(=O)OC(c2ccc(O)c(Cl)c2)(c2ccc(O)c(Cl)c2)c2ccccc21`, the growth is 109%.

`CN(CCOc1ccc(CC2SC(=O)NC2=O)cc1)c1ccccn1` (centres undefined): the growth was 128%.

For `Cc1cc(C(=O)Nc2ncc(Cc3cccc(C(F)(F)F)c3)s2)c2ccccc2n1`, the growth was -33.8% (active).

Take `C[N+](C)(C)CCCCCCCCCC[N+](C)(C)C`: the growth is 96.5%.

Regarding `Cc1ccc(/C=N/NC(=O)CSc2nc3ccccc3c(=O)n2Cc2ccc(S(N)(=O)=O)cc2)cc1`, the growth is 97.8%.

For `Clc1cccc(C2Cc3cnccc3-c3[nH]c4ccncc4c32)c1` (centres undefined), the growth is 25.3%.

Take `NCCOCCOc1ccccc1`: the growth is 108%.

On to `COc1ccc(C(=O)N2c3ccccc3Sc3ccccc32)c(OC)c1`, for which the growth was 0.583% (active).

Consider `CCC1(CC)C(OC)NC(Br)=C(C#N)C1(C#N)C(N)=O` (centres undefined), for which the growth is 93.1%.
